Values joined by “and” are separate entries in the source; they are usually repeats but may differ in a detail not shown here. Identical values can stand only once. Among all 16,000 compounds or so, about 2,600 (16%) were called active. About 20% were inconclusive and are not listed. Calls follow the shape of the dose curve; as a rule, active = well fitted curve in the direction sought with a large enough effect; inconclusive = small, poorly fitted or top-dose-only effect, or effect the other way; inactive = no such curve, though single readings can be large or run the other way. These entries were drawn from the full list. Where a structure was tested more than once in an assay, its records may differ in their call. Peptide text beside a SMILES is read from it.
Target: Cytochrome P450 2D6 (Homo sapiens) (UniProt P10635)
Sequence (P10635 whole entry, looked up): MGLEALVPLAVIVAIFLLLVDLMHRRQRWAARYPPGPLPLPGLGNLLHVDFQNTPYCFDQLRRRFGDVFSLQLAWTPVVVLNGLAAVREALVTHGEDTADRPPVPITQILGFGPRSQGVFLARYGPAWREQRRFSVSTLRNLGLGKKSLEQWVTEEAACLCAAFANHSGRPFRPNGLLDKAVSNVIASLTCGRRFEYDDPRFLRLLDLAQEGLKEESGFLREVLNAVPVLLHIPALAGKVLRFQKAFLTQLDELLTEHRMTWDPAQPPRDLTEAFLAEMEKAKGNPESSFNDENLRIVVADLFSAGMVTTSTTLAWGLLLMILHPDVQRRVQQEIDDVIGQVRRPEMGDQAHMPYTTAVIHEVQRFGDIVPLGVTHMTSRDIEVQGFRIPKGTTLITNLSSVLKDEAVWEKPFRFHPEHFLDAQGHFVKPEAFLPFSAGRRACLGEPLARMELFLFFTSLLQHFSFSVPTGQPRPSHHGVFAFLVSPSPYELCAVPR
Assay: Cytochrome panel assay with activity outcomes
Details: recombinant CYP, pro-luciferin dealkylation, luminescence, p450-cyp2d6; series mostly up to 57.1 µM
% is scaled to controls: 0 for no effect and ±100 for the full control effect.

Row | SMILES | AC50 | activity, negative = inhibition
1 | COC(=O)C/C=C\[C@@H](C)[C@@H](/C=N\OC[C@@H]1O[C@H](c2ccccc2)C=C[C@@H]1Oc1ccc(OC)cc1)OC | – | -17.7% [at 11.4 µM] (inactive)
2 | N#C/C(=C/c1cccc(C(F)(F)F)c1)c1nc(CCN2C(=O)c3ccccc3C2=O)cs1 | inactive | –
3 | COc1cc2cc3c4cc(OC)c(OC)cc4cc[n+]3c(C)c2cc1OC | inactive | –
4 | O=C(CCOc1ccccc1)Nc1ccccc1 | inactive | –
5 | Cc1snc(SCC(=O)N/N=C(\N)COc2cccc(C(F)(F)F)c2)c1C#N | inactive | –
6 | O=C(CSc1nc(-c2ccccc2)nc2ccccc12)Nc1nccs1 | inactive | –
7 | Cc1ccc(C(=O)N2C3C=CC(C3)C2(C(F)(F)F)C(F)(F)F)cc1 (centres undefined) | inactive | –
8 | COc1ccc(C(=O)N2CCC3(CCN(Cc4ccncc4)CC3)CC2)cc1 | inactive | –
9 | O=C(/C=C/c1ccc(Cl)cc1)NCCN1CCOCC1 | inactive | –
10 | COc1ccc(N(CC(=O)NN=C2CCCC2)S(=O)(=O)c2ccccc2)cc1 | inactive | –
11 | CC(=NC1CCCCC1)c1ccccc1O | – | -7.44% [at 11.4 µM] (inactive)
12 | CC(C)=CCC/C(C)=C/CO/N=C1/C[C@@H](O)[C@@H](O)[C@@H]2[C@@H]3C(=O)N(Cc4ccccc4)C(=O)[C@H]3CC[C@H]12 | – | -8.8% [at 11.4 µM] (inactive)
13 | COCC(=O)N1CCC2(CC1)CN(Cc1cc(C(F)(F)F)cc(C(F)(F)F)c1)C2 | inactive | –
14 | CCOC(=O)c1c(C)[nH]c(C)c1C(=O)COC(=O)c1cccc(S(=O)(=O)N(CC)CC)c1 | 17.8 µM (active) | –
15 | CN1CCc2cc(Cl)c(O)cc2[C@H](c2ccccc2)C1 | 0.631 µM (active) | –
16 | O=C(O)c1ccccc1C(=O)Nc1nccs1 | inactive | –
17 | C#CCCCO/N=C1/C[C@@H](O)[C@@H](O)[C@@H]2[C@@H]3C(=O)N(CC)C(=O)[C@H]3CC[C@@H]12 | – | -16.9% [at 11.4 µM] (inactive)
18 | CCOc1cccc(CNCCNC(=O)c2nonc2N)c1 | 2.24 µM (active) | –
19 | O=S1(=O)C=C(SCc2cccc(Cl)c2)Nc2ccccc21 | 12.6 µM (active) | –
20 | COC1(OC)N=C(NC(=O)Nc2ccccc2)C2(C#N)C(c3ccccc3)C12C#N (centres undefined) | inactive | –
21 | CCOC(=O)N1CCN(S(=O)(=O)c2ccc3[nH]cc(C(=O)O)c(=O)c3c2)CC1 | inactive | –
22 | CC(=O)[C@H](C(=N)C#N)C(=O)Nc1ccccc1 | – | 5.49% [at 11.4 µM] (inactive)
23 | Cn1c(=O)c2[nH]c(SCCN3CCOCC3)nc2n(C)c1=S | – | 0.168% [at 11.4 µM] (inactive)
24 | N[C@@H](CO)C(=O)O | inactive | –

Row | SMILES | AC50 | activity, negative = inhibition
25 | O=c1c(-c2cccs2)nc2cncnc2n1C1CC1 | inactive | –
26 | CCN1C(=O)[C@H]2[C@H]3[C@H](O)[C@H](O)C/C(=N/OC[C@@H](O)[C@H]4O[C@H]5OC(C)(C)O[C@H]5[C@@H]4O)[C@@H]3CC[C@@H]2C1=O | – | 7.29% [at 11.4 µM] (inactive)
27 | O=C(O)[C@@H]1[C@@H](C(=O)Nc2ncccn2)[C@@H]2C=C[C@@H]1O2 | – | 15.2% [at 11.4 µM] (inactive)
28 | CO[C@@]12C[C@@H](COC(=O)c3cncc(Br)c3)CN(C)[C@H]1Cc1cn(C)c3cccc2c13 | 39.8 nM (active) and 20 nM (active) | –
29 | CN(C)c1ccnc(-c2cccc(NS(C)(=O)=O)c2)n1 | inactive | –
30 | O=C(O)c1cccc(SSc2cccc(C(=O)O)c2)c1 | – | -12% [at 11.4 µM] (inactive)
31 | COc1ccccc1OCC(=O)NNC(=O)c1cnccn1 | inactive | –
32 | CCN(CC)C(=S)SSC(=S)N(CC)CC | inactive | –
33 | N[C@@H](CC1=CS(=O)(=O)c2ccc(Cl)cc21)C(=O)O | – | -13.3% [at 11.4 µM] (inactive)
34 | O=C(CSc1nc2ccccc2o1)N1c2ccccc2Sc2ccc(Cl)cc21 | inactive | –
35 | Cc1nc2c(ccc3nc(NC(=O)c4ccc5c(c4)OCCO5)sc32)s1 | inactive | –
36 | COc1ccc(NC(=O)CSc2nc(-c3ccc(C)cc3)cc(C(F)(F)F)c2C#N)cc1 | inactive | –
37 | COC(=O)c1cc(C(=O)c2ccc(Cl)cc2Cl)cn1C | inactive | –
38 | CNC(=O)c1cc2c(cn1)[nH]c1ccccc12 | inactive | –
39 | Oc1ccc(Cc2nccc3cc(O)c(O)cc23)cc1O | 1.26 µM (active) | –
40 | CC(Sc1nc(-c2ccccc2)cc(C(F)(F)F)n1)C(=O)N1CCCCC1 (centres undefined) | inactive | –
41 | CCCOc1ccccc1C1CC(=O)NC(C)=C1C(=O)OCC(C)C (centres undefined) | inactive | –
42 | C[N+]1(C)CCc2cc(O)c(O)cc2[C@H]1Cc1ccc(O)c(O)c1 | – | -2.15% [at 11.4 µM] (inactive)
43 | COc1ccc(OC)c(C(=O)CSc2nnc(Cc3cccs3)n2CCc2ccccc2)c1 | 5.62 µM (active) | –
44 | COc1ccc(C(C)(C)C)cc1NC(=O)c1cncc(Br)c1 | inactive | –
45 | CC(=O)N[C@@H](CC(=O)O)C(=O)N[C@@H](CCC(=O)O)C(=O)O (Ac-Asp-Glu-OH) | inactive | –
46 | CCCCCSc1nnc(C)c(=O)[nH]1 | inactive | –
47 | CS(=O)(=O)Nc1cccc(-c2ccc3ncnc(NCc4cccs4)c3c2)c1 | 20 µM (active) | –
48 | COC(=O)[C@H](CCSC)NC(=O)NCc1ccccc1F | inactive | –

Row | SMILES | AC50 | activity, negative = inhibition
49 | CC(C)CN1CCCC2(CCN(C(=O)c3cnccn3)CC2)C1 | inactive | –
50 | CCNc1ncc2nc(CCc3ccccc3)c(=O)n(-c3ccc(OC)cc3)c2n1 | 0.251 µM (active) | –
51 | CCc1ccc(C(=O)COC(=O)C(Cc2ccccc2)NC(=O)C2CCC(C)CC2)cc1 (centres undefined) | inactive | –
52 | O=C(/C=C/c1ccccc1Cl)NCCN1CCOCC1 | inactive | –
53 | Clc1ccccc1C(Nc1ncccn1)Nc1ncccn1 | – | 1.87% [at 11.4 µM] (inactive)
54 | Cc1ccc(NC(=O)CN2C(=O)S/C(=C\c3cccn3C)C2=O)cc1 | inactive | –
55 | CN1CCN(c2ncc3nc(-c4ccc(Cl)cc4)c(=O)n(CCC#N)c3n2)CC1 | inactive | –
56 | Cc1ccc(SCCNC(=O)c2ccccc2)cc1 | inactive | –
57 | O=C(c1cccc(F)c1)N1CCC[C@@]2(CCN(c3cccc(-c4ccccc4)c3)C2)C1 | inactive | –
58 | Oc1c(Br)cc(Br)cc1CN(Cc1cc(Br)cc(Br)c1O)C1CCCCC1 | 0.251 µM (active) | –
59 | Cc1ccc2c(c1)/C(=N/OC(=O)c1ccc(F)cc1)CCS2 | inactive | –
60 | CCC(=O)NNC(=O)CCC(=O)Nc1ccccc1 | inactive | –
61 | COc1cc([C@H](O)CO)ccc1O | inactive | –
62 | CN1CCC2(CC1)CCN(S(=O)(=O)c1ccccc1)CC2 | inactive | –
63 | OC(CN1CCCCC1)CN1CCCCC1 | inactive | –
64 | COCCNC(=O)CSc1nc2ccc(N3CCOCC3)cc2c(=O)n1Cc1ccc(OC)cc1 | inactive | –
65 | CCOC(=O)c1ccc(Cl)c(NC(=O)c2ccc(-c3ccccc3)cc2)c1 | inactive | –
66 | O=C(CSc1nnc(-c2ccccc2)n1-c1ccccc1)c1cccs1 | 2.51 µM (active) | –
67 | O=c1[nH]c2[nH]c(=S)[nH]c(=S)c2[nH]1 | – | -8.17% [at 11.4 µM] (inactive)
68 | Cc1c(Br)c([N+](=O)[O-])nn1CC(=O)NCc1ccccn1 | inactive | –
69 | CCSC1=C(C#N)C2(CCCCC2)C(C#N)=C(N)N1 | 15.8 µM (active) | –
70 | OCCCCNCc1ccc(OCc2ccccc2Cl)cc1 | 3.55 µM (active) | –
71 | CCOc1cc(C#N)c(NC(=O)c2cccnc2)cc1OCC | inactive | –
72 | Cc1cc(S(=O)(=O)NCCCN2CCOCC2)ccc1F | 12.6 µM (active) | –

Row | SMILES | AC50 | activity, negative = inhibition
73 | N/C(=N\O)c1cn([C@@H]2O[C@@H](CO)[C@H](O)[C@@H]2O)c2ncnc(NO)c12 | – | 14.4% [at 11.4 µM] (inactive)
74 | CS(=O)(=O)N1CCC2(CCN(Cc3nccs3)CC2)CC1 | inactive | –
75 | Cc1cc(C)c2c(=O)[nH]c(SCC(=O)N(C)C)nc2n1 | inactive | –
76 | O=C(O)[C@H]1C[C@@H](CP(=O)(O)O)CCN1 | inactive | –
77 | Oc1ccc(Cl)cc1Cc1cc(Cl)cc(Cc2cc(Cl)ccc2O)c1O | – | -10.5% [at 11.4 µM] (inactive)
78 | CS(=O)(=O)N1CCC[C@@]2(CCN(c3ccccn3)C2)C1 | inactive | –
79 | Cc1cccc(CNc2cc(-c3ccc(C(=O)N(C)C)cc3)ncn2)c1 | inactive | –
80 | c1cnc(N2CCN(Cc3ccc4c(c3)OCO4)CC2)nc1 | 1 µM (active) and 200 nM (active) and inactive | –
81 | O=C1N/C(=C\c2ccc(N3CCOCC3)c(F)c2)C(=O)N1Cc1ccccc1 | inactive | –
82 | Cc1ccc(C(=O)NCCNC(=O)CN2CCOCC2)cc1 | inactive | –
83 | Cc1nnc(-c2cnn(-c3ccccc3)c2N)n1Cc1ccncc1 | inactive | –
84 | CC(=O)Nc1ccc(C#Cc2ccc(NC(C)=O)cc2)cc1 | inactive | –
85 | C(=N/Nc1nnc2c(n1)[nH]c1ccccc12)/c1cccnc1 | – | -5% [at 11.4 µM] (inactive)
86 | O=C(O)C(Cl)(c1ccccc1)c1ccccc1 | – | 6.11% [at 11.4 µM] (inactive)
87 | CC(C)(C)CNC(CO)C12CC3CC(CC(C3)C1)C2 (centres undefined) | 10 µM (active) | –
88 | Cc1ccc(-c2ccc(=O)n(CC(=O)NCCN3CCCCC3C)n2)cc1 (centres undefined) | 2 µM (active) | –
89 | NC(=S)NCCC[C@@H](N)C(=O)O | inactive | –
90 | CC(=O)c1cccc(NC(=O)Oc2ccccc2)c1 | inactive | –
91 | COC(=O)N1CCC2(CC1)CCN(c1ncccn1)CC2 | inactive | –
92 | O=C(Nc1cccc(F)c1)N1CCCC2(CCN(S(=O)(=O)c3ccccc3)CC2)C1 | 12.6 µM (active) | –
93 | O=c1c(-c2ccc(Cl)cc2)nc2cnc(N3CCNCC3)nc2n1Cc1cccs1 | inactive | –
94 | O=C(O)CN=C1NC2(CCCC2)Cc2ccccc21 | inactive | –
